Bioassay records (PubChem BioAssay)
hcDAF12 agonist: H. contortus DAF-12 nuclear receptor activators, primary screen, cell-based, luminescence, HEK293, lit1-tk-luc reporter | 1.4% of 370,000 active | activation, % at 6.8 µM | AID 652067, 2013 | HEK293 hcDAF-12 lit1-tk-luc reporter; 0% DMSO, 100% Δ7-dafachronic acid;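 active means activation above the mean of all tested compounds plus 3 SD, cut at about 5.5% in these data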;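 further: 100% = response to 3 µM Δ7-dafachronic acid high control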
DAX1 inh-1: DAX1 (NR0B1) inhibitors on StAR promoter, primary screen, cell-based, luminescence, SF-1 (NR5A1), full-length DAX-1; HEK293T StAR-luciferase reporter, SF-1/DAX-1 repression relief; 1.1% of 370,000 active; inhibition, % at 6.8 µM; AID 652010, 2013;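 active means inhibition above the mean over all tested compounds plus 3 SD, cut at about 3.6% in these data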;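 further: 0% = DAX-1 cells with DMSO and 100% = cells lacking DAX-1 with DMSO; higher inhibition means more luminescence from relief of DAX-1 repression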
ssDAF-12 act: S. stercoralis DAF-12 nuclear receptor activators, primary screen, cell-based, luminescence, HEK293, GRIP1 co-expression, lit1-tk-luc; activation, % at 6.8 µM; HEK293 ssDAF-12/GRIP1 lit1-tk-luc reporter; % of 3 µM dafachronic acid response; 1% of 370,000 active;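 active means activation above the mean over all tested compounds plus 3 SD, cut at about 0.9% in these data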;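 further: 0% = DMSO-only wells and 100% = 3 µM delta7-dafachronic acid wells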
DAX1 inh-2: DAX1 (NR0B1) inhibitors, primary screen, cell-based, HEK293, Gal4-DAX1, luciferase luminescence; 0.99% of 340,000 active; HEK293 Gal4-DAX1 luciferase reporter; Nuclear receptor subfamily 0 group B member 1 (Homo sapiens), P51843; inhibition, % at 6.75 µM;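 active means inhibition above the mean over all tested compounds plus 3 SD, cut at about 4.2% in these data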;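 further: 0% = DAX1-transfected cells with DMSO and 100% = empty-vector control cells with DMSO; inhibition shows as a rise in luminescence from relieved DAX1 repression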
hgDAF-12 ag: H. glycines DAF-12 receptor agonists, primary screen, cell-based, luminescence, HEK293, GAL4 fusion, UAS-luciferase | Nuclear hormone receptor DAF-12 (Heterodera glycines), GAL4 fusion | HEK293 GAL4-hgDAF12 UAS-luciferase reporter, agonist luminescence; normalized to butyrate control | activation, % at 6.8 µM | 1.8% of 370,000 active | AID 687014, 2013;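 active means activation above a cutoff set at the mean of all screened compounds plus 3 SD, cut at about 10% in these data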;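 further: 0% = DMSO wells and 100% = sodium butyrate wells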
hgDAF12 ag: H. glycines DAF-12 receptor agonists, confirmation, cell-based, luminescence, HEK293, GAL4-LBD fusion | shares compounds with hgDAF-12 ag | HEK293 GAL4-hgDAF12 luciferase reporter, agonist mode; percent of butyrate response | activation, % at 6.8 µM | 80% of 3,300 active;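 active means mean activation over triplicate wells above the hit cutoff derived from the earlier primary screen, cut at about 11% in these data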;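 further: 0% = DMSO low control and 100% = 2 mM sodium butyrate high control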
LXR ag 2: LXR agonists, Gal4 luciferase reporter, confirmation, counter-screen for hgDAF-12 agonist project, cell-based, luminescence, HEK293, H. glycines campaign; shares compounds with hgDAF-12 ag; 24 h; activation, % at 6.8 µM; 3,300 tested, under 10 active; AID 743051, 2013;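 active means mean activation of the triplicate above a set limit carried over from the primary screen, none filed active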
Target sequence (P55055 whole entry, looked up, the tested form may be a part): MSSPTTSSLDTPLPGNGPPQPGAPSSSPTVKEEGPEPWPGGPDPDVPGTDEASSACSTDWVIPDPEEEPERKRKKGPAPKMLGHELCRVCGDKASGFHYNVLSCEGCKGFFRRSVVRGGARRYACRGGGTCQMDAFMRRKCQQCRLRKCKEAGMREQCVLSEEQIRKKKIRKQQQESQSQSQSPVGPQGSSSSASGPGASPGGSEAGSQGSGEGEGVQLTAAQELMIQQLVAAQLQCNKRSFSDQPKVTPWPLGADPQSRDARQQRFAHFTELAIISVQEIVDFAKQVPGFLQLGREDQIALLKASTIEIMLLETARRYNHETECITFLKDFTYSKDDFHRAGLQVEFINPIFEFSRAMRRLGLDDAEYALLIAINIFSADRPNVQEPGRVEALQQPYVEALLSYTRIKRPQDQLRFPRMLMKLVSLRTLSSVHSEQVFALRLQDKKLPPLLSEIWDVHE
Numbers without * were called inactive; . = not tested or not shown. The list is not random: actives were taken first. Their share in the collection is about 4.1%.

SMILES	hcDAF12 agonist	DAX1 inh-1	ssDAF-12 act	DAX1 inh-2	hgDAF-12 ag	hgDAF12 ag	LXR ag 2
Cc1ccc(NC(=O)c2ccc3ncsc3c2)cc1S(=O)(=O)N(C)C	4	3	0	.	20*	14*	1
CCOc1ccc2nc(NC(=O)c3ccco3)sc2c1	5	2	0	-4	16*	17*	1
COc1ccc(O)c(C2=Nc3ccccc3N=C(c3ccccc3)C2)c1	3	1	0	3	14*	0	0
COc1ccc(-c2nnc(OCc3ccccc3)c3ccccc23)cc1	2	-1	0	-1	1	.	.
CCOc1ccc(-c2cc(C(=O)NN=C3CCN(C)CC3)[nH]n2)cc1	6.0*	3	1.1*	0	13*	3	0
O=C(CCNS(=O)(=O)c1cccc2nsnc12)NCc1ccco1	-1	0	0	0	-2	.	.
COc1ccccc1Cc1c(-c2ccc(Cl)cc2)nc2ccc(C)cn12	6.1*	3	1.2*	.	14*	15*	1
Nc1ccc(C#Cc2ccc3oc4ccccc4c(=O)c3c2)cc1	-1	0	-2	-2	5	.	.
CCc1nnc(NC(=O)C2(C)COC(c3ccc(OC)cc3)OC2)s1 (centres undefined)	-2	-1	-2	0	-2	.	.
O=C(Cn1ncc(Cl)c(Cl)c1=O)c1ccc(Cl)cc1	0	-1	0	-1	-1	.	.
O=C1c2ccccc2NC2(CCCC2)N1N=C1CCCC1	4	1	-1	3	7	.	.
COc1ccc(O)c(C(=O)CC(=O)c2ccccc2C)c1	3	1	0	4.8*	23*	10	1
Cc1ccc2nc(-c3ccc(NC(=O)CSc4nccc(=O)[nH]4)cc3)sc2c1	5	2	0	2	14*	12*	1
COC(=O)c1sc(NC(=S)NC(=O)c2cccc(C)c2)nc1C	1	0	-1	0	3	.	.
COc1ccc(OC)c(CN2C(=O)CSCCC2(C)c2nnnn2C2CCCC2)c1 (centres undefined)	4	0	-1	.	2	.	.
CC(=O)Nc1cccc(-c2csc(Nc3ncccn3)n2)c1	5	2	1.1*	.	19*	16*	1
CCOc1ccc(-c2cnc3cccnn23)cc1	4	4	0	.	15*	11*	0
Cc1ccnc(N=Cc2nc(-c3ccccc3Br)oc2O)c1	0	2	1	0	15*	6	0
CCCCC(=O)N1CCCC(c2nc(-c3cccc(OC)c3)no2)C1 (centres undefined)	1	2	-1	2	15*	6	0
CCOn1c(=O)c(-c2cc3ccccc3o2)[n+]([O-])c2ccccc21	.	.	.	1	.	.	.
CC(=O)N1N=C(c2ccccc2)CC1c1cccs1 (centres undefined)	-3	0	-1	1	0	.	.
CN1CCCN(C(=O)c2cc3c(s2)CCCC3)CC1	-1	1	0	0	3	.	.
O=C(CS(=O)(=O)c1ccc(F)cc1)Nc1nccs1	-2	2	-1	1	0	.	.
CC(C)C[C@H]1CNC(=S)N1CC1CCN(CCC2CCCC2)CC1	0	3	-1	-1	3	.	.
O=C(Nc1nccs1)C(Br)C(Br)c1ccccc1 (centres undefined)	6.4*	1	0	0	16*	19*	1
SMILES	hcDAF12 agonist	DAX1 inh-1	ssDAF-12 act	DAX1 inh-2	hgDAF-12 ag	hgDAF12 ag	LXR ag 2
Cc1csc(NC(=O)c2ccc(Br)s2)n1	3	0	0	1	17*	13*	1
Cc1ccc(C(=O)N/N=C/c2ccc(N3CCOCC3)cc2)c(C)c1	1	0	-1	-1	14*	-1	0
O=C(NCc1nc2ccccc2[nH]1)C1=C[C@H](c2coc3ccccc3c2=O)C[C@H](OCc2ccc(CO)cc2)O1	1	0	-1	-1	-4	.	.
Cc1ccc(/C=C/C2=NN(C)C(=O)CC2)cc1	3	3	0	1	14*	15*	1
Cc1cnc(NC(=O)C2CCCO2)s1 (centres undefined)	0	0	-1	0	15*	4	0
COc1ccc2c(COC(=O)[C@H](C)NS(=O)(=O)c3ccccc3F)cc(=O)oc2c1	0	0	-1	0	1	.	.
CCOC(=O)c1[nH]c2ccc(OC)cc2c1NS(=O)(=O)c1ccc(OC)cc1OC	-1	0	0	1	-1	.	.
COc1ccccc1/C=N/NC(=O)c1ccc(NC(=O)c2ccccc2Br)cc1	-3	0	-2	-1	3	.	.
CCNC(=O)c1sc2cc(C)ccc2c1Cl	3	1	0	1	15*	10	0
O=C(Nc1ccc2c(c1)OCO2)N1CCN(Cc2ccco2)CC1	4	3	1	0	20*	14*	1
COc1ccc2occ(C(=O)c3cccs3)c2c1	4	1	-1	2	15*	13*	0
CC1=NN(C(N)=S)C(=O)C1N=Nc1ccccc1 (centres undefined)	0	1	-1	0	-1	.	.
Cc1cccc(NC(=O)c2cc3ccccc3o2)c1	6.4*	4	1.1*	3	20*	19*	1
Cc1ccccc1C(=O)N1CCC(C(=O)N(CC(C)C)c2c(N)n(Cc3ccccc3)c(=O)[nH]c2=O)CC1	0	2	0	0	4	.	.
Cc1cc(/C=C(\C#N)C(=O)OCC#N)c(C)n1CC(C)C	0	0	-1	1	2	.	.
O=C(CCl)Oc1ccc2occ(C(=O)c3cccs3)c2c1	0	1	-1	2	7	.	.
COc1nc(-c2ccccc2)nnc1-c1ccccc1	15*	3	1.3*	2	15*	20*	1
O=c1[nH]c(CSc2ccccn2)nc2ccccc12	2	3.6*	0	1	18*	14*	1
